Results taken from ChEMBL document CHEMBL3988442, “University of Dundee, Small-Polar-MMV Screening Library” (2021).

Target: Chromo domain-containing protein 1 (Saccharomyces cerevisiae (strain ATCC 204508 / S288c) (Baker's yeast)) (UniProt P32657)
Assay: ScCHD-1 Enzyme Inhibition Assay
Type: functional
Parameters: scale not given: in the data most compounds retested in dose-response had high values
Conditions: 30 µM

Chain of Chromo domain-containing protein 1 (Saccharomyces cerevisiae (strain ATCC 204508 / S288c) (Baker's yeast)) (P32657 whole entry, the tested form may be a part): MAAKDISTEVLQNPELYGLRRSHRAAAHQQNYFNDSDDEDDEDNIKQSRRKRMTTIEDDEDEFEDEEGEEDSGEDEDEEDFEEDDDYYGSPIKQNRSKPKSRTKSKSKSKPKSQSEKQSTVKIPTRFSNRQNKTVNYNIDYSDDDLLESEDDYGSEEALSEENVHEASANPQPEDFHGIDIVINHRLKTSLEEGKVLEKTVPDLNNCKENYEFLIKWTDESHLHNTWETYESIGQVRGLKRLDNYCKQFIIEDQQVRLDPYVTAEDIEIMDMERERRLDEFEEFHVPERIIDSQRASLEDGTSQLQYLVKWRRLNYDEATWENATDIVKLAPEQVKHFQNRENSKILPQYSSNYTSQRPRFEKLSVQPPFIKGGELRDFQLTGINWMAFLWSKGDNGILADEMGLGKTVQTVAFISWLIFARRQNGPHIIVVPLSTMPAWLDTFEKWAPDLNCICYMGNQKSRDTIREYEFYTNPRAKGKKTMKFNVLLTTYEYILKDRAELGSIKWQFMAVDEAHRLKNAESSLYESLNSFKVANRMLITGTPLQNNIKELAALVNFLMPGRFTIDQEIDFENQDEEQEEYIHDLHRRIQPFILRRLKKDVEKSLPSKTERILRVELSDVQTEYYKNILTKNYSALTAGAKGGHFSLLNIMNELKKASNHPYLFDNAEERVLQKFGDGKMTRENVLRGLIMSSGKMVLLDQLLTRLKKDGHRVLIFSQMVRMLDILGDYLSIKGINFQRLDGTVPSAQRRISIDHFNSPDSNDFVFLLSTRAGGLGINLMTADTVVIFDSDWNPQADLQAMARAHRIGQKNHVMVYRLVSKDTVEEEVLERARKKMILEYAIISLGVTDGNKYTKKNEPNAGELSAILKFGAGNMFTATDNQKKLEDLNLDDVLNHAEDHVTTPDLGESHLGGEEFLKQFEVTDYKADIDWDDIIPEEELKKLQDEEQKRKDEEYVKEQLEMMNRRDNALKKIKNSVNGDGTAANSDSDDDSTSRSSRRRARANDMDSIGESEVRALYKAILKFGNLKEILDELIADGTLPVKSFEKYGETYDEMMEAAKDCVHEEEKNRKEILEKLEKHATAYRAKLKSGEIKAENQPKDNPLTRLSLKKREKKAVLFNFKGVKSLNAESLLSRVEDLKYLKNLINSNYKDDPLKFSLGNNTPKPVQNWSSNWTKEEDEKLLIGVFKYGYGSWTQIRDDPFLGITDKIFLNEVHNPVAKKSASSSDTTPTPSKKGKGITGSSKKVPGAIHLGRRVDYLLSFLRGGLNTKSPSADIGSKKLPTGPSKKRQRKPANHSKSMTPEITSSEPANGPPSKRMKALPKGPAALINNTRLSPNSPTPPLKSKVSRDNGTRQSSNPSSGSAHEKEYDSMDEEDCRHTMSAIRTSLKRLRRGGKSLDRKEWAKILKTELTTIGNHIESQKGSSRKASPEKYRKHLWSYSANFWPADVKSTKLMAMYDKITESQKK

SMILES	Percent Effect [%]
CC(=O)N1CCCN(C(=O)NCCc2cc(Cl)cc(Cl)c2)CC1	-17.6
CC(NC(=O)NCCCN(C)S(C)(=O)=O)c1ccncc1 (centres undefined)	-14.2
COc1cc(C(=O)N2CCC(c3n[nH]c(C4CC4)n3)CC2)ccc1C	-30.5
Cc1cc2n(n1)CC(CNCc1cnn(-c3ccccc3)c1)CN2 (centres undefined)	-7.16
Cc1nc(O)cc(C2CCN(Cc3cccc(F)c3F)C2)n1 (centres undefined)	-14.2
CCn1ccnc1CN1CCN(Cc2ccc(C#N)cc2)CC1	-11.6
O=C(CC1CCCC1)N1CCCC1c1nc(O)cc(-c2ccccn2)n1 (centres undefined)	-15.4
CC(C)NC(=O)c1ccc2c(c1)nc1n2CCN(C(C)C)C1	-10.7
CN(C)C(=O)CC1CC2(CCNCC2)c2cc(F)ccc21 (centres undefined)	1.02
COc1cccc(COCC(=O)N2CCCC(c3cc(C)[nH]n3)C2)c1 (centres undefined)	-4.89
Cc1ccccc1C(=O)N1CCOC2(CNCCOC2)C1 (centres undefined)	-3.15
CC(C)n1ccnc1CN1CCCN(C(=O)COC2CCCC2)CC1	-6.72
OC[C@H]1CC[C@]2(CC1)CN(Cc1ccccc1F)Cc1ccccc1O2	-0.993
Cc1nc(CN2C[C@@H]3CN(C(=O)c4cnccn4)C[C@@H]3C2)cs1	-3.57
c1ccc(-c2noc(CNC3CCc4ncnn4C3)n2)nc1 (centres undefined)	-1.02
CCN1CC(C(=O)NC(C)(C)CNC(=O)OC(C)(C)C)CC1=O (centres undefined)	-4.86
CC(Cn1cccn1)NC(=O)Nc1ccc(F)cc1 (centres undefined)	-1.51
Cc1nc2cc(O)nn2c(C)c1CCC(=O)N(C)Cc1cscn1	-11.6
CCc1ncc(CNC2CC(=O)N(CCc3cccc(Cl)c3)C2)cn1 (centres undefined)	-2.3
CC(C)n1c(C2CCCN(CCS(C)(=O)=O)C2)nc2ccccc21 (centres undefined)	-2.93

SMILES	Percent Effect [%]
O=C(Cc1ccc2c(c1)OCCO2)N1CCCC(n2cccn2)C1 (centres undefined)	-15
Cc1nc(C)n(C2CCCN(C(=O)c3sccc3C3CC3)C2)n1 (centres undefined)	-7.52
Cc1ccc2c(n1)N(CCn1cccn1)CCN(C(=O)CC1CC1)C2	-7.62
Cc1nc(CNC(C)c2ccc(OCC(=O)NC3CC3)cc2)cs1 (centres undefined)	-24.3
CN(CCC#N)C(=O)CCOc1cccc(F)c1	-3.22
COc1cccc(CNC(=O)CN2CCCCC2Cn2cccn2)c1 (centres undefined)	-17.2
CN1CC(=O)N(c2cnn(C)c2)CC12CCN(Cc1nccn1C)C2 (centres undefined)	-4.89
COc1ncccc1NC(=O)N1CCC(CN2CCOCC2)CC1	0.459
CC(=O)NC(C)(C)C(=O)Nc1ncc(Cc2ccc(C)c(F)c2)s1	-33.1
Cc1cccc(COC[C@]23COC[C@H]2CN(C(=O)c2ccsc2)C3)n1	-5.97
COCc1noc(C2(c3ccc(OC)cc3)CCOCC2)n1	-2.16
CC(=O)Nc1cccc(C(=O)Nc2cnc3n2CCCC3)c1	-3.23
O=C(NCCOc1ccc2c(c1)OCO2)C1CC(=O)N(CC2CC2)C1 (centres undefined)	-7.44
CN(C)c1cncc(C2CCN(CCO)CC2)n1	-15.7
COc1ccc(OCC(=O)NS(=O)(=O)c2cc(F)ccc2F)cc1	-2.11
Cc1nn(C)c(N(C)C)c1CNCc1cccnc1-n1cncn1	-7.57
COc1ccc(CN2C[C@@H]3COC[C@]3(COc3cccnc3)C2)cc1	-0.593
O=C(NCCN1CCC(c2cccs2)CC1)c1ccccc1C(F)(F)F	-4.65
Cc1nc(CN2CCCC(N(C)Cc3c(C)noc3C)C2)no1 (centres undefined)	-22.6
